Inconclusive results are not listed. Active and inactive are the calls of the source. Unless noted, calls come from the whole dose curve; as a rule, active = well fitted curve in the direction sought with a large enough effect; inconclusive = small, poorly fitted or top-dose-only effect, or another doubt; inactive = no such curve, though single readings can be large; an effect the other way counts as inactive or inconclusive.
What was measured:
[1] = biological target: Lysosomal acid glucosylceramidase (Homo sapiens) (UniProt P04062); assay: Glucocerebrosidase-p2 (AID 348; in the data active = potency below about 10 µM; note: potency is the fitted concentration of half-maximal effect); details: purified GBA, blue fluorogenic substrate, 40 min
Method in brief: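 Compounds titrated from 0.6 nM upwards against 0.2 nM enzyme in pH 5.9 citric acid/KH2PO4, taurocholate, tween-20; blue fluorogenic substrate 80 uM, 40 min room temperature, stopped and read Ex 365/Em 440 for AC50.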

[2] = AP1 Signaling Pathway (AID 357; active = well fitted curve in either direction with a large enough effect, not every such curve was filed as active;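 note: ME-180 reporter cells stimulated with EGF at its EC50 level; % is set by controls: 0 for no effect and ±100 for the full control effect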); details: ME-180 AP-1-bla reporter, EGF-induced, beta-lactamase ratio, 5 h; at 7.69 µM (top of the series) unless noted
Method in brief: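 Cells are seeded overnight, exposed to compound titrations and an EC50 level of EGF for 5 hours at 37 °C, then loaded with CCF4 dye for 2.5 hours. Beta-lactamase activity under the AP-1 element is read as a blue/green ratio.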

[3] = biological target: Cytochrome P450 1A2 (Homo sapiens) (UniProt P05177); assay: p450-cyp1a2 (AID 410; calls by dose curve;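 note: -100% = full effect of reference inhibitor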); details: recombinant CYP1A2, luciferin-ME demethylation, luminescence; series mostly up to 11.4 µM
Method in brief: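 Luminescent readout of luciferin formed from Luciferin-ME by human CYP1A2; data normalized against complete inhibition by 57 uM furafylline. Enzyme 20nM, substrate 100uM at Km, 100mM KPO4 buffer, 60 min reaction at room temperature.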

[4] = Stat Signaling Pathway (AID 446; active = well fitted curve in either direction with a large enough effect, not every such curve was filed as active;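 note: ME-180 cervical cancer cells given 40 pM IL-6 alongside compound; SIE-controlled beta-lactamase reporter measured as 460/530 nm FRET emission ratio; % is set by controls: 0 for no effect and ±100 for the full control effect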); details: ME-180 SIE beta-lactamase reporter, IL-6 stimulated, 5 h; at 7.69 µM (top of the series) unless noted
Method in brief: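 Screening format detects activators and inhibitors alike: ME-180 SIE-bla cells stimulated at 40 pM IL-6 for 5 hrs with compound, then dual-emission beta-lactamase read at 405 nm excitation.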

[5] = biological target: Glucocorticoid receptor (Homo sapiens) (UniProt P04150); assay: GR-GFP Redistribution (AID 450;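 active = compounds whose dose series gives a full or clear partial fitted curve of increased nuclear translocation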; note: potency is the fitted concentration of half-maximal effect); details: U2OS GR-GFP nuclear translocation, laser cytometry, 2 h
[6] = biological target: Mitogen-activated protein kinase 10 (Mus musculus) (UniProt Q61831); assay: JNK3 AlphaScreen Assay (AID 530; active = well fitted curve in either direction with a large enough effect, not every such curve was filed as active;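 note: kinase came from lysate of stimulated human HepG2 cells; signal reports phosphorylation of biotinylated GST-cJun 1-79 at Ser73 with 10 µM ATP; % is set by controls: 0 for no effect and ±100 for the full control effect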); details: JNK3 lysate, c-Jun phosphorylation; series mostly up to 57.1 µM
Method in brief: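 Pre-activated (IL-1β/TNFα) JNK3 in HepG2 lysates phosphorylates biotin-GST-cJun(1-79), 10 uM ATP; anti-phospho-cJun(Ser73) AlphaScreen read at room temperature, pH 7.6 Tris buffer. Compounds pre-incubated 15 min as titrations.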

[7] = biological target: 3',5'-cyclic-AMP phosphodiesterase 4B (Homo sapiens) (UniProt Q07343); assay: qHTS Assay for Inhibitors of PDE-IV (AID 607; active = well fitted activation curve with a large enough effect in the main read-out, with a control signal flat, not every such curve was filed as active; note: % of control where 0% means no effect); details: HEK293 ACTOne CNG channel cells, membrane potential fluorescence; series mostly up to 22.9 µM
Method in brief: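 The readout is membrane depolarisation from a cAMP-sensing CNG channel, detected with a potential dye at ex 535/em 590. Cells were HEK293-derived (endogenous PDE-IV) at 1000 cells/well, titrated up to 22.9 uM final.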

[8] = biological target: ATP-dependent 6-phosphofructokinase (Trypanosoma brucei brucei) (UniProt O15648); assay: qHTS Assay to Find Inhibitors of T. brucei phosphofructokinase: hit validation (AID 492961);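 note: luminescence reports ADP formed as PFK phosphorylates fructose-6-phosphate with ATP; % is set by controls: 0 for no effect and ±100 for the full control effect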; details: T. brucei PFK, ADP-Glo luminescence; series mostly up to 51.4 µM
Method in brief: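 Inhibition of parasite PFK is measured as reduced ADP formation, quantified via luciferase after ATP depletion. Assay used 0.1 mM ATP, 0.5 mM F6P, 1.25 nM enzyme, 45 min incubation.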

[9] = biological target: Ubiquitin carboxyl-terminal hydrolase 1 (Homo sapiens) (UniProt O94782); assay: Inhibitors of USP1/UAF1: Pilot qHTS (AID 504865); details: purified USP1/UAF1, Ub-rhodamine cleavage fluorescence; series mostly up to 114 µM;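 note: rhodamine fluorescence freed from ubiquitin-rhodamine substrate followed over time; top concentration of the series differs between compounds; % is set by controls: 0 for no effect and ±100 for the full control effect; nearly all actives have a fitted effect of over 35% in size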
Method in brief: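 USP1/UAF1 complex at 1 nM preincubated 15 min at room temperature with compound, then Ub-Rho substrate added at 150 nM final. Fluorescence (480/540 nm) read kinetically in 50 mM HEPES pH 7.8, 0.5 mM EDTA, 1 mM TCEP, 0.1 mg/ml BSA, 0.01% Tween-20.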

[10] = biological target: Luciferin 4-monooxygenase (Photinus pyralis) (UniProt P08659); assay: Biochemical firefly luciferase enzyme assay for NPC (AID 624030);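 note: purified P. pyralis luciferase at 10 nM with luciferin and ATP substrate; 0% = DMSO and -100% = full luciferase inhibition by PTC124 control; nearly all actives have a fitted effect of over 70% in size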; details: purified P. pyralis luciferase, luminescence, 5 min; series mostly up to 58.6 µM
Method in brief: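 Purified P. pyralis luciferase at 10 nM in 50 mM Tris Acetate (final), luminescence read within 5 minutes of enzyme addition to compounds. Activity normalised to PTC124 versus DMSO; concentration-response curves classed by r2, magnitude and activity.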

[11] = S16 Schwann cell viability assay (CellTiter-Glo assay) (AID 624031); details: S16 rat Schwann cells viability, 24 h; series mostly up to 57.5 µM;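 note: cellular ATP luminescence as a viability measure; plate controls were DMSO-treated cells for no effect and cell-free wells for full effect; nearly all actives have a fitted effect of over 70% in size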
Method in brief: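 Native S16 Schwann cells (rat), serum-containing medium, overnight attachment then 24 h drug exposure at 37 °C/5% CO2. CellTiter-Glo ATP signal; normalized to cell-free and vehicle wells.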

[12] = S16 Schwann cell PMP22 intronic element firefly luciferase assay (AID 624032); details: S16 rat Schwann cells, PMP22 element FLuc, 24 h; series mostly up to 57.5 µM;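 note: plate controls were DMSO for no effect and PTC124 positive control mean for full effect; nearly all actives have a fitted effect of over 30% in size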
Method in brief: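 Rat S16 Schwann cells stably carrying firefly luciferase driven by a PMP22 intronic element, in 10% FBS, treated 24 h at 37 C. ONE-Glo luminescence normalized to PTC124 control and DMSO (0%); curves classed by r2, magnitude and activity.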

[13] = S16 Schwann cell PMP22 intronic element beta-lactamase assay (AID 624044; calls by dose curve;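 note: 0% = DMSO and -100% = potassium clavulanate positive control; nearly all actives have a fitted effect of over 15% in size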); details: S16 rat Schwann cells, PMP22 element beta-lactamase FRET, 24 h; series mostly up to 38.3 µM
Method in brief: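 Rat S16 Schwann cells with beta-Lac driven by a PMP22 intronic element, compound-treated 24 h at 37 °C. LiveBLAzer FRET B/G read: 460 nm normalized to potassium clavulanate vs DMSO; 535 nm FRET as viability; concentration-effect curves classified.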

[14] = qHTS profiling for inhibitors of Plasmodium falciparum proliferation (AID 504749);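 note: 0% = DMSO vehicle and full inhibition = artemisinin control; nearly all actives have a fitted effect of over 60% in size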; details: P. falciparum in erythrocytes, SYBR Green DNA, 72 h, at 28.7 µM (top of the series)
Method in brief: (§1)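 P. falciparum-infected erythrocytes (0.3% parasitemia, 2.5% hematocrit) incubated with compound 72 h at 37 C, 5% CO2. Parasite DNA detected by SYBR Green after lysis, overnight at room temperature; normalised to 0.29 uM artemisinin and DMSO.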

[15] = test system: 7G8; assay: as above; details: P. falciparum in erythrocytes, SYBR Green DNA, 72 h; series mostly up to 28.7 µM
Method in brief: as §1

[16] = test system: AA1029; assay: as above; details: P. falciparum in erythrocytes, SYBR Green DNA, 72 h; series mostly up to 28.7 µM
Method in brief: as §1

[17] = test system: AS120; assay: as above; details: P. falciparum in erythrocytes, SYBR Green DNA, 72 h; series mostly up to 28.7 µM
Method in brief: as §1

[18] = test system: ATS189; assay: as above; details: P. falciparum in erythrocytes, SYBR Green DNA, 72 h; series mostly up to 28.7 µM
Method in brief: as §1

[19] = test system: C2A; assay: as above; details: P. falciparum in erythrocytes, SYBR Green DNA, 72 h; series mostly up to 28.7 µM
Method in brief: as §1

[20] = test system: CP185; assay: as above; details: P. falciparum in erythrocytes, SYBR Green DNA, 72 h; series mostly up to 28.7 µM
Method in brief: as §1

[21] = test system: CP191; assay: as above; details: P. falciparum in erythrocytes, SYBR Green DNA, 72 h; series mostly up to 28.7 µM
Method in brief: as §1

[22] = test system: CP192; assay: as above; details: P. falciparum in erythrocytes, SYBR Green DNA, 72 h; series mostly up to 28.7 µM
Method in brief: as §1

[23] = test system: CP194; assay: as above; details: P. falciparum in erythrocytes, SYBR Green DNA, 72 h; series mostly up to 28.7 µM
Method in brief: as §1

[24] = test system: CP201; assay: as above; details: P. falciparum in erythrocytes, SYBR Green DNA, 72 h; series mostly up to 28.7 µM
Method in brief: as §1

[25] = test system: CP203; assay: as above; details: P. falciparum in erythrocytes, SYBR Green DNA, 72 h; series mostly up to 28.7 µM
Method in brief: as §1

[26] = test system: CP211; assay: as above; details: P. falciparum in erythrocytes, SYBR Green DNA, 72 h; series mostly up to 28.7 µM
Method in brief: as §1

[27] = test system: CP217; assay: as above; details: P. falciparum in erythrocytes, SYBR Green DNA, 72 h; series mostly up to 28.7 µM
Method in brief: as §1

[28] = test system: CP237; assay: as above; details: P. falciparum in erythrocytes, SYBR Green DNA, 72 h; series mostly up to 28.7 µM
Method in brief: as §1

[29] = test system: CP238; assay: as above; details: P. falciparum in erythrocytes, SYBR Green DNA, 72 h; series mostly up to 28.7 µM
Method in brief: as §1

[30] = test system: CP247; assay: as above; details: P. falciparum in erythrocytes, SYBR Green DNA, 72 h; series mostly up to 28.7 µM
Method in brief: as §1

[31] = test system: CP250; assay: as above; details: P. falciparum in erythrocytes, SYBR Green DNA, 72 h; series mostly up to 28.7 µM
Method in brief: as §1

[32] = test system: CP252; assay: as above; details: P. falciparum in erythrocytes, SYBR Green DNA, 72 h; series mostly up to 28.7 µM
Method in brief: as §1

Sequence of Ubiquitin carboxyl-terminal hydrolase 1 (Homo sapiens) (O94782 whole entry, looked up): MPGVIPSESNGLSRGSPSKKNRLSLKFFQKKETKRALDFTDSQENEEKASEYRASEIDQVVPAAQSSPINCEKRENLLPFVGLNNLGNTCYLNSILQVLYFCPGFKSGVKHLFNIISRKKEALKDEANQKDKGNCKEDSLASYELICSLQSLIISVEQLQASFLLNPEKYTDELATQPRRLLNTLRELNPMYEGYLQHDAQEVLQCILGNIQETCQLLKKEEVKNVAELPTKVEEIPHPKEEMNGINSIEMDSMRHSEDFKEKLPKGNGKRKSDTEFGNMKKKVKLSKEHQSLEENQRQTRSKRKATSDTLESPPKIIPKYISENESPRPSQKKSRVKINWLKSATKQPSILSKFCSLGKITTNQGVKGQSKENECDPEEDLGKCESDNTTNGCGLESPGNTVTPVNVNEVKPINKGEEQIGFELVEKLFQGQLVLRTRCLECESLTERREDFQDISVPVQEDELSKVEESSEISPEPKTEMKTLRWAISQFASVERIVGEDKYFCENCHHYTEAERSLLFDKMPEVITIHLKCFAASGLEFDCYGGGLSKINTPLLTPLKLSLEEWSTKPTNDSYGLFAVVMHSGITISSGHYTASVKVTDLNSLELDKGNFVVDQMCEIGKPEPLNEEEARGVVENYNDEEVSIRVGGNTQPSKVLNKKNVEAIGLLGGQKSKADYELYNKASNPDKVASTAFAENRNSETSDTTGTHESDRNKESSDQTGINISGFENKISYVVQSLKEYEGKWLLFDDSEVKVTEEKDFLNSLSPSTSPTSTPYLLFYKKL
Sequence of Lysosomal acid glucosylceramidase (Homo sapiens) (P04062 whole entry, looked up): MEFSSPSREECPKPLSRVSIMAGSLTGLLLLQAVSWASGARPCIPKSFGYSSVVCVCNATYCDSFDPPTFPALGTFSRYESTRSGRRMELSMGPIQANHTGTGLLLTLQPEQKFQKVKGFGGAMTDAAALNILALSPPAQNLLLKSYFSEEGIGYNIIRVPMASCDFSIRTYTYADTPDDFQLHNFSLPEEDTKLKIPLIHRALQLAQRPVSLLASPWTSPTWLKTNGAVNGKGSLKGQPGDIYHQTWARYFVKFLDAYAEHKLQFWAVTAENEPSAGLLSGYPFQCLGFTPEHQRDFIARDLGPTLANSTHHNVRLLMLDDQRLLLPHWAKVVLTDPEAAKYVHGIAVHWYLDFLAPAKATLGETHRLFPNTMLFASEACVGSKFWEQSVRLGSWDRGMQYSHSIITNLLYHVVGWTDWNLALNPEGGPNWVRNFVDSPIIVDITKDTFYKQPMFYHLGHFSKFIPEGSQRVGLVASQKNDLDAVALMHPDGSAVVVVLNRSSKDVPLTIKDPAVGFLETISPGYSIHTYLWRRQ
Sequence of 3',5'-cyclic-AMP phosphodiesterase 4B (Homo sapiens) (Q07343 whole entry, looked up): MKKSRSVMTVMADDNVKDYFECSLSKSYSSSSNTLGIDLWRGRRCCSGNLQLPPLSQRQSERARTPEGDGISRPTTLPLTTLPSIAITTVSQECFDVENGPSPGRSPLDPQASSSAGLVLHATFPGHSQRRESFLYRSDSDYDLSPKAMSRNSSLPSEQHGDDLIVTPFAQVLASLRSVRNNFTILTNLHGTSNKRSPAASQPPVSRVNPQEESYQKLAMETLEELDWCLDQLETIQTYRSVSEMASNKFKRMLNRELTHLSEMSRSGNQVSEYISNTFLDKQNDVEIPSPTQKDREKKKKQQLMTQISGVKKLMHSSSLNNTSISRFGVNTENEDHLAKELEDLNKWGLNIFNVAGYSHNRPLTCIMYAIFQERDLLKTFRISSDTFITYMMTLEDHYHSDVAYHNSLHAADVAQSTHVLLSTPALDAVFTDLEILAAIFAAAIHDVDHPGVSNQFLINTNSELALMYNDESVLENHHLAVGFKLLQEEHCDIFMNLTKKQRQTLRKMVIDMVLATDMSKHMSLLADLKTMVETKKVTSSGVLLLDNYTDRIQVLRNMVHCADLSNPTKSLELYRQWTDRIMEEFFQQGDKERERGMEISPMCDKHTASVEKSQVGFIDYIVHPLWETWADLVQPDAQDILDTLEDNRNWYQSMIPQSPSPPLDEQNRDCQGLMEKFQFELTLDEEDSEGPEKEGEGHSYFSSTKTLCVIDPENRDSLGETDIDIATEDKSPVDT
Sequence of Luciferin 4-monooxygenase (Photinus pyralis) (P08659 whole entry, looked up): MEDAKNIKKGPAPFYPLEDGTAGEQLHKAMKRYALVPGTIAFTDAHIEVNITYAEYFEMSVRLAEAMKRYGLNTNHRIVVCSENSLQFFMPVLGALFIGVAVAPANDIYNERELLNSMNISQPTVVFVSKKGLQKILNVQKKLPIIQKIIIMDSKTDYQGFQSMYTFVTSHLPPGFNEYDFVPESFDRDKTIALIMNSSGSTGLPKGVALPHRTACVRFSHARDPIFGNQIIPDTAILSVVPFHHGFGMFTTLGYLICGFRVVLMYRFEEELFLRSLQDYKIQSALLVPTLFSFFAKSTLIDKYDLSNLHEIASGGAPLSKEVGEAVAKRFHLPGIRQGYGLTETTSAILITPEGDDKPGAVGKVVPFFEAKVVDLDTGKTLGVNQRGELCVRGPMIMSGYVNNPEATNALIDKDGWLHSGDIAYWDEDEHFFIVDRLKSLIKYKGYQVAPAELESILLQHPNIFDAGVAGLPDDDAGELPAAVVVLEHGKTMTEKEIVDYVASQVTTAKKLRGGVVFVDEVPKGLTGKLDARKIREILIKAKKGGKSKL
Sequence of ATP-dependent 6-phosphofructokinase (Trypanosoma brucei brucei) (O15648 whole entry, looked up): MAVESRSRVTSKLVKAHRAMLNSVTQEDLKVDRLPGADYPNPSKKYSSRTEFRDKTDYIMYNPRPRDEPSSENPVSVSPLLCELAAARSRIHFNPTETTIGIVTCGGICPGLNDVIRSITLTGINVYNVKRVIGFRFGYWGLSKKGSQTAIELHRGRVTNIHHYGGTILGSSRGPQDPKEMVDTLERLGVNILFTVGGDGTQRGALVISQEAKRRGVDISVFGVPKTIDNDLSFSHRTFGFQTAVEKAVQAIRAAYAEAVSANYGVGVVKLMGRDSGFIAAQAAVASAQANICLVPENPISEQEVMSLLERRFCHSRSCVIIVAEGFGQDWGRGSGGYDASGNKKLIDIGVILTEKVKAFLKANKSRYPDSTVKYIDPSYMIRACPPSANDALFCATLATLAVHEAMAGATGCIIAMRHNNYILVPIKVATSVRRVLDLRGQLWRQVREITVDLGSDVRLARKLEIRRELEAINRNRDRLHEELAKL
Sequence of Cytochrome P450 1A2 (Homo sapiens) (P05177 whole entry, looked up): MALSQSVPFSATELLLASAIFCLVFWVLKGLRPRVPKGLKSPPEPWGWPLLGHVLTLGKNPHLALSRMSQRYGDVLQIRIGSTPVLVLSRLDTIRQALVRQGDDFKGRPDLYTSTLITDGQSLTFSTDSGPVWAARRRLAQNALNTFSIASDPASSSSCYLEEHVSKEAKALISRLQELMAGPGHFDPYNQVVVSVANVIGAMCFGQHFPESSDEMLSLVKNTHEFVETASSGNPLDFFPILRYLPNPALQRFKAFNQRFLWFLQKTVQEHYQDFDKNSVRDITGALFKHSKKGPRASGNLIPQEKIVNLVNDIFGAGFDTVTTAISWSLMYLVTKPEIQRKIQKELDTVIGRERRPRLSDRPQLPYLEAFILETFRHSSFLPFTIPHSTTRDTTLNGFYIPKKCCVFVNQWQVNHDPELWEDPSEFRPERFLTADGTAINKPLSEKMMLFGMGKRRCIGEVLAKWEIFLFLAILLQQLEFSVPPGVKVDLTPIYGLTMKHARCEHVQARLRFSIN
Sequence of Glucocorticoid receptor (Homo sapiens) (P04150 whole entry, looked up): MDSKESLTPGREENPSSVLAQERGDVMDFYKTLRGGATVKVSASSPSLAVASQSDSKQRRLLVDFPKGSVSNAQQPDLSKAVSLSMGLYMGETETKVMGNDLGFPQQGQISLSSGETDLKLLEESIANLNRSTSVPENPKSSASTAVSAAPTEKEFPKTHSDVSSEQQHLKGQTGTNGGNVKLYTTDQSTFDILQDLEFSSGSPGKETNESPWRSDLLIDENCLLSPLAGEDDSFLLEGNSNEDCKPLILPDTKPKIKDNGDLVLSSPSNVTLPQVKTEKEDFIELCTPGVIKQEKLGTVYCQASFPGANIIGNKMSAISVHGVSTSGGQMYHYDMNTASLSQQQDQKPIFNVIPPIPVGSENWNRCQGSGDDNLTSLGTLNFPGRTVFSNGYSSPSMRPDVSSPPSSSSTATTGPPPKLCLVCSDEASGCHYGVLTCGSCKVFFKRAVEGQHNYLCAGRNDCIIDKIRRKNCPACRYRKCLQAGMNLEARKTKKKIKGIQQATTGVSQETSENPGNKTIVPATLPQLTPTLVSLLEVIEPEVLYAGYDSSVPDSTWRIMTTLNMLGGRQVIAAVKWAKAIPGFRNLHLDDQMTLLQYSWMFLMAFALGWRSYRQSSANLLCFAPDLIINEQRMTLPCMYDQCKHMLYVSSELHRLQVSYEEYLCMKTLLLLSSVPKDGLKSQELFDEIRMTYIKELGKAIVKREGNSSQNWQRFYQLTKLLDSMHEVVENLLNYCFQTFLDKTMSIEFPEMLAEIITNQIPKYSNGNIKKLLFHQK

C[N+]1(C)C2CC[C@H]1CC(OC(=O)[C@@H](CO)c1ccccc1)C2 (stereo partly drawn)
inactive: Potency [1] > 11.4 µM | activity change, negative = inhibition [2] 4% | Potency [3] | activity, negative = inhibition [4] 7.35% | Potency [5] > 46 µM | activity change, negative = inhibition [6] 2.63% [at 11.4 µM] | outcome [7] | outcome [8] | Potency [9] | outcome [10] | outcome [11] | outcome [12] | outcome [13] | activity, negative = inhibition ([14]; parasite line A) 0.517% | activity, negative = inhibition ([14]; parasite line B) -9.85% | Potency [15] | Potency [16] | Potency [17] | Potency [18] | Potency [19] | Potency [20] | Potency [21] | Potency [22] | Potency [23] | Potency [24] | Potency [25] | Potency [26] | Potency [27] | Potency [28] | Potency [29] | Potency [30] | Potency [31] | Potency [32]
